Results from the supplement of paper PMC4466140.

Key:
Assay in all cases: SPOT peptide array binding signal intensity (averaged, normalized) (arbitrary units (background-subtracted, floor 0; scale differs between SH3 domains)); higher = stronger binding of the SH3 domain to the peptide
AgAbp1 = molecular target: AgAbp1
In short: (§1)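 GST-fused SH3 domains, from four yeast species, were produced in E. coli BL21(DE3) and captured on glutathione Sepharose. Membranes of cellulose carrying synthetic 15-mer peptides, in which cysteines had been replaced by serines, were exposed to each domain at 10 μg/ml overnight at 4°C in TBS-based blocking buffer. After anti-GST antibody, an HRP anti-mouse secondary and luminol, spots were imaged and quantified using Genespotter. Binding signal is normalized and background-subtracted spot intensity, averaged over replicates, in arbitrary units that differ between domains.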

AgBbc1 = molecular target: AgBbc1
In short: as §1

AgBem1-D1 = molecular target: AgBem1-D1
In short: as §1

AgBzz1-D1 = molecular target: AgBzz1-D1
In short: as §1

AgBzz1-D2 = molecular target: AgBzz1-D2
In short: as §1

AgCyk3 = molecular target: AgCyk3
In short: as §1

AgFus1 = molecular target: AgFus1
In short: as §1

AgHof1 = molecular target: AgHof1
In short: as §1

AgHse1 = molecular target: AgHse1
In short: as §1

AgLsb1 = molecular target: AgLsb1
In short: as §1

AgLsb4 = molecular target: AgLsb4
In short: as §1

AgMyo5 = molecular target: AgMyo5
In short: as §1

AgNbp2 = molecular target: AgNbp2
In short: as §1

AgRvs167 = molecular target: AgRvs167
In short: as §1

AgSho1 = molecular target: AgSho1
In short: as §1

AgSla1-D1-D2 = molecular target: AgSla1-D1-D2
In short: as §1

AgSla1-D3 = molecular target: AgSla1-D3
In short: as §1

CaAbp1-D1 = molecular target: CaAbp1-D1
In short: as §1

CaAbp1-D2 = molecular target: CaAbp1-D2
In short: as §1

CaBbc1 = molecular target: CaBbc1
In short: as §1

CaBem1-D1 = molecular target: CaBem1-D1
In short: as §1

CaBzz1-D1 = molecular target: CaBzz1-D1
In short: as §1

CaBzz1-D2 = molecular target: CaBzz1-D2
In short: as §1

CaCyk3 = molecular target: CaCyk3
In short: as §1

CaFus1 = molecular target: CaFus1
In short: as §1

CaHof1 = molecular target: CaHof1
In short: as §1

CaHse1 = molecular target: CaHse1
In short: as §1

CaLsb1 = molecular target: CaLsb1
In short: as §1

CaLsb4 = molecular target: CaLsb4
In short: as §1

CaMyo5 = molecular target: CaMyo5
In short: as §1

CaNbp2 = molecular target: CaNbp2
In short: as §1

CaRvs167 = molecular target: CaRvs167
In short: as §1

CaRvs167-3 = molecular target: CaRvs167-3
In short: as §1

CaSho1 = molecular target: CaSho1
In short: as §1

CaSla1-D1-D2 = molecular target: CaSla1-D1-D2
In short: as §1

CaSla1-D3 = molecular target: CaSla1-D3
In short: as §1

ScAbp1 = molecular target: ScAbp1
In short: as §1

ScBbc1 = molecular target: ScBbc1
In short: as §1

ScBem1-D1 = molecular target: ScBem1-D1
In short: as §1

ScBzz1-D1 = molecular target: ScBzz1-D1
In short: as §1

ScBzz1-D2 = molecular target: ScBzz1-D2
In short: as §1

ScCyk3 = molecular target: ScCyk3
In short: as §1

ScFus1 = molecular target: ScFus1
In short: as §1

ScHof1 = molecular target: ScHof1
In short: as §1

ScHse1 = molecular target: ScHse1
In short: as §1

ScLsb1 = molecular target: ScLsb1
In short: as §1

ScLsb2 = molecular target: ScLsb2
In short: as §1

ScLsb3 = molecular target: ScLsb3
In short: as §1

ScLsb4 = molecular target: ScLsb4
In short: as §1

ScMyo3 = molecular target: ScMyo3
In short: as §1

ScMyo5 = molecular target: ScMyo5
In short: as §1

ScNbp2 = molecular target: ScNbp2
In short: as §1

ScPex13 = molecular target: ScPex13
In short: as §1

ScRvs167 = molecular target: ScRvs167
In short: as §1

ScSho1 = molecular target: ScSho1
In short: as §1

ScSla1-D1-D2 = molecular target: ScSla1-D1-D2
In short: as §1

ScSla1-D3 = molecular target: ScSla1-D3
In short: as §1

SpAbp1-D1 = molecular target: SpAbp1-D1
In short: as §1

SpBbc1 = molecular target: SpBbc1
In short: as §1

SpBzz1-D1 = molecular target: SpBzz1-D1
In short: as §1

SpBzz1-D2 = molecular target: SpBzz1-D2
In short: as §1

SpCyk3 = molecular target: SpCyk3
In short: as §1

SpHof1 = molecular target: SpHof1
In short: as §1

SpHof1-2 = molecular target: SpHof1-2
In short: as §1

SpHof1-3 = molecular target: SpHof1-3
In short: as §1

SpHse1 = molecular target: SpHse1
In short: as §1

SpLsb1 = molecular target: SpLsb1
In short: as §1

SpLsb4 = molecular target: SpLsb4
In short: as §1

SpMyo1 = molecular target: SpMyo1
In short: as §1

SpNbp2 = molecular target: SpNbp2
In short: as §1

SpPex13 = molecular target: SpPex13
In short: as §1

SpRvs167 = molecular target: SpRvs167
In short: as §1

SpSla1-D1-D2 = molecular target: SpSla1-D1-D2
In short: as §1

SpSla1-D3 = molecular target: SpSla1-D3
In short: as §1

## GTIARPLFLVVLFFI
AgAbp1
  SPOT peptide array binding signal intensity: ≤ 0
AgBbc1
  SPOT peptide array binding signal intensity: 1.25
AgBem1-D1
  SPOT peptide array binding signal intensity: 33
AgBzz1-D1
  SPOT peptide array binding signal intensity: 18
AgBzz1-D2
  SPOT peptide array binding signal intensity: 13.5
AgCyk3
  SPOT peptide array binding signal intensity: 8
AgFus1
  SPOT peptide array binding signal intensity: 1900
AgHof1
  SPOT peptide array binding signal intensity: 0.75
AgHse1
  SPOT peptide array binding signal intensity: 428
AgLsb1
  SPOT peptide array binding signal intensity: ≤ 0
AgLsb4
  SPOT peptide array binding signal intensity: 580
AgMyo5
  SPOT peptide array binding signal intensity: 0.5
AgNbp2
  SPOT peptide array binding signal intensity: 57
AgRvs167
  SPOT peptide array binding signal intensity: 1.33
AgSho1
  SPOT peptide array binding signal intensity: 338
AgSla1-D1-D2
  SPOT peptide array binding signal intensity: ≤ 0
AgSla1-D3
  SPOT peptide array binding signal intensity: 1.75
CaAbp1-D1
  SPOT peptide array binding signal intensity: 56.5
CaAbp1-D2
  SPOT peptide array binding signal intensity: 28.5
CaBbc1
  SPOT peptide array binding signal intensity: 2
CaBem1-D1
  SPOT peptide array binding signal intensity: 15.5
CaBzz1-D1
  SPOT peptide array binding signal intensity: 88
CaBzz1-D2
  SPOT peptide array binding signal intensity: 23.5
CaCyk3
  SPOT peptide array binding signal intensity: 10
CaFus1
  SPOT peptide array binding signal intensity: 3640
CaHof1
  SPOT peptide array binding signal intensity: 16.5
CaHse1
  SPOT peptide array binding signal intensity: 126
CaLsb1
  SPOT peptide array binding signal intensity: 1.25
CaLsb4
  SPOT peptide array binding signal intensity: ≤ 0
CaMyo5
  SPOT peptide array binding signal intensity: 4.5
CaNbp2
  SPOT peptide array binding signal intensity: 600
CaRvs167
  SPOT peptide array binding signal intensity: 49
CaRvs167-3
  SPOT peptide array binding signal intensity: 17
CaSho1
  SPOT peptide array binding signal intensity: 730
CaSla1-D1-D2
  SPOT peptide array binding signal intensity: ≤ 0
CaSla1-D3
  SPOT peptide array binding signal intensity: 5.75
ScAbp1
  SPOT peptide array binding signal intensity: 3
ScBbc1
  SPOT peptide array binding signal intensity: ≤ 0
ScBem1-D1
  SPOT peptide array binding signal intensity: 1
ScBzz1-D1
  SPOT peptide array binding signal intensity: 40
ScBzz1-D2
  SPOT peptide array binding signal intensity: 37.5
ScCyk3
  SPOT peptide array binding signal intensity: 50
ScFus1
  SPOT peptide array binding signal intensity: 2030
ScHof1
  SPOT peptide array binding signal intensity: ≤ 0
ScHse1
  SPOT peptide array binding signal intensity: 472
ScLsb1
  SPOT peptide array binding signal intensity: ≤ 0
ScLsb2
  SPOT peptide array binding signal intensity: ≤ 0
ScLsb3
  SPOT peptide array binding signal intensity: ≤ 0
ScLsb4
  SPOT peptide array binding signal intensity: ≤ 0
ScMyo3
  SPOT peptide array binding signal intensity: ≤ 0
ScMyo5
  SPOT peptide array binding signal intensity: 1
ScNbp2
  SPOT peptide array binding signal intensity: 78.5
ScPex13
  SPOT peptide array binding signal intensity: ≤ 0
ScRvs167
  SPOT peptide array binding signal intensity: 1.67
ScSho1
  SPOT peptide array binding signal intensity: 1050
ScSla1-D1-D2
  SPOT peptide array binding signal intensity: ≤ 0
ScSla1-D3
  SPOT peptide array binding signal intensity: 1
SpAbp1-D1
  SPOT peptide array binding signal intensity: 3.5
SpBbc1
  SPOT peptide array binding signal intensity: 2
SpBzz1-D1
  SPOT peptide array binding signal intensity: 111
SpBzz1-D2
  SPOT peptide array binding signal intensity: ≤ 0
SpCyk3
  SPOT peptide array binding signal intensity: 24
SpHof1
  SPOT peptide array binding signal intensity: 45
SpHof1-2
  SPOT peptide array binding signal intensity: 22.5
SpHof1-3
  SPOT peptide array binding signal intensity: 637
SpHse1
  SPOT peptide array binding signal intensity: 1630
SpLsb1
  SPOT peptide array binding signal intensity: ≤ 0
SpLsb4
  SPOT peptide array binding signal intensity: ≤ 0
SpMyo1
  SPOT peptide array binding signal intensity: 4.25
SpNbp2
  SPOT peptide array binding signal intensity: 160
SpPex13
  SPOT peptide array binding signal intensity: 1
SpRvs167
  SPOT peptide array binding signal intensity: ≤ 0
SpSla1-D1-D2
  SPOT peptide array binding signal intensity: 1
SpSla1-D3
  SPOT peptide array binding signal intensity: ≤ 0
